# Compound activity deposited in PubChem by National Center for Advancing Translational Sciences (NCATS).
# In the library only some 7.8% were active in any assay of this set; here they are far more common.
# Marburg entry inh = blocks Marburg virus binding to or entry into cells. 300,000 tested, 1.8% active. Marburg virus pseudotyped entry inhibition, cell reporter. Potency, µM (titrated, usually from 37.8 µM), most hits filed as inhibitors; calls by dose curve; tested in HEK293 cells
# HCMV antiviral = blocks human cytomegalovirus replication | 410,000 tested, 4.5% active | HFF cells, HCMV-luciferase reporter, 72 h; active compounds read low | activity change, negative = inhibition, % at 57.5 µM; in the data active means activity change below about -60%; inconclusive means no clear call, values can overlap the other calls; inactive means above about -39%
#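 Cell-based, HFFs, 1000 cells/well, 16 h 37C; cpds in DMSO + HCMV-luc, MOI 1 PFU/cell; 72 h 37C; OneGlo luminescence after 5 min RT; norm. to buffer vs Salinomycin 10uM.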
# HCV inhibitor = blocks hepatitis C virus. Huh7.5.1 HCVcc-Cre infection, luciferase reporter, 44 h. Potency, µM (titrated, usually from 41.8 µM), actives largely listed as inhibitors. 340,000 tested, 3.4% active. AID 651820; active means well fitted inhibition curve with a large enough effect; inconclusive means small, poorly fitted or top-dose-only effect, or another doubt; inactive means no such curve, though single readings can be large or run the other way
#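 Compounds are dispensed onto cells plated 4 h earlier at 1,000 per well, with HCVcc-Cre virus (about 0.5 moi) added next. Following 44 h of culture, luminescent signal is measured for 15 sec after 15 min with substrate at room temperature.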
# VACV Venus inh = vaccinia inhibition (Venus reporter); Vaccinia virus Venus reporter expression, fluorescence; Potency, µM (titrated, usually from 36.5 µM), most hits filed as inhibitors; 330,000 tested, 0.46% active; calls by dose curve; tested in A549 cells; further: nearly all actives have a fitted effect of over 30% in size
# VACV mCherry inh = inhibitors of vaccinia virus infection (mCherry reporter signal) | Vaccinia virus mCherry reporter infection, fluorescence | Potency, µM (doses to about 36.5 µM), usual class: inhibitors | 310,000 tested, 0.63% active | AID 720579; calls by dose curve; tested in A549 cells; further: nearly all actives have a fitted effect of over 35% in size
# LASV entry inh = Lassa virus entry inhibition; Lassa virus pseudotype entry inhibition, cell reporter; Potency, µM (doses to about 37.9 µM), actives largely listed as inhibitors; 300,000 tested, 1.2% active; AID 540256; calls by dose curve; tested in HEK293 cells; further: nearly all actives have a fitted effect of over 50% in size
# Numbers stand for hits; - = inactive; ? = inconclusive; . = not tested or not shown; + = active, no number; [ ] = remark or other dose.
SMILES,Marburg entry inh,HCMV antiviral,HCV inhibitor,VACV Venus inh,VACV mCherry inh,LASV entry inh
C/C(=N\NC(=O)c1n[nH]c2c1CCC2)c1cccs1,-,-91.0,-,-,-,-
S=C(NCC1CCCO1)N1CCN(Cc2ccccc2)CC1 (configuration not stated),-,-,-,-,-,-
COc1ccc(NS(=O)(=O)c2cccc(NC(=O)NCCCl)c2)cc1,-,-,7.94µM,-,-,.
COC(=O)c1cc(CNC(=O)c2ccccn2)cc(NC(=O)c2ccccc2OC)c1,.,.,.,-,-,.
CCN(CC)c1cc2c(c3c1ccn3C)C1CCC2C1 (configuration not stated),.,-,.,-,-,.
Cc1ccc(CNC(=O)CS(=O)(=O)c2cccc3nsnc23)cc1,.,-,.,-,-,?
CN(C)S(=O)(=O)c1ccc(C(=O)NCCSc2c(-c3ccc(Cl)cc3)[nH]c3ccccc23)cc1,?,-,.,-,-,?
Oc1ccc(Nc2nc(-c3ccc(Cl)cc3)nc3ccccc23)cc1,?,-61.1,.,-,-,?
CCCCNC(=O)CSc1nc2cc3c(cc2c(=O)n1CCCC(=O)NCc1ccc2c(c1)OCO2)OCO3,.,-,.,-,-,-
Cc1ccc(-c2nc(N)nc(N)n2)c(C)c1,.,-95,-,-,?,.
Cc1cccc(NC(=O)c2ccc(N(Cc3ccccc3)S(C)(=O)=O)cc2)c1,.,-66.0,.,-,-,?
CCCCCC(=O)N/N=C(\C)c1ccc(NC(=O)c2ccco2)cc1,-,-,-,-,-,3.5µM
Cc1cc(CC(=O)O)c(C)cc1CC(=O)O,-,-,-,-,.,-
Cc1cccc(NC(=O)CN2C(=O)COc3ccc(S(=O)(=O)N4CCC(C)CC4)cc32)c1C,.,-,.,-,-,-
Cc1nc2[nH]c(=S)[nH]c2c(=O)[nH]1,-,-64,-,-,-,-
COc1cccc(C(=O)Nc2ccc3nc(SCC(=O)N4CCc5ccccc54)sc3c2)c1,-,-,.,-,-,-
COc1ccccc1N(C)S(=O)(=O)c1ccc(C(=O)Nc2nc(C)cs2)cc1,16µM,-,?,.,.,?
CC(C)(C)OC(=O)C[C@@H]1C/C=C\C[C@H](CC(=O)N(CCO)Cc2ccccc2)C(=O)N2CCC[C@H]2COC1=O,.,-,1.1µM,-,-,.
CC(C)CNc1ncnc2nc[nH]c12,.,.,.,-,-,.
CN1CCN(C(c2ccccn2)c2cc(Cl)c3cccnc3c2O)CC1 (configuration not stated),.,-,?,-,-,.
O=[N+]([O-])c1cccc(/C=N/Nc2cc(Cl)nc(-c3ccccc3)n2)c1,-,-,?,-,.,10µM
Brc1cccc(Nc2nc(-c3cccnc3)cs2)c1,-,-,10µM,-,?,?
COc1cccc(-c2cc(C(=O)Nc3ccncc3)c3ccccc3n2)c1,?,-,?,-,-,-
Cc1ccc(-n2ncc(C(=O)NCc3ccco3)c2C2CCN(C(=O)OC(C)(C)C)CC2)c(C)c1,.,-,.,-,-,?
C[C@H](CO)N1C[C@H](C)[C@@H](CN(C)C)Oc2c(NC(=O)Cc3ccccc3)cccc2C1=O,.,-,0.56µM,-,-,.
SMILES,Marburg entry inh,HCMV antiviral,HCV inhibitor,VACV Venus inh,VACV mCherry inh,LASV entry inh
CCN1C(=O)[C@H]2[C@H]3[C@H](O)[C@H](O)CC(=O)[C@@H]3CC[C@H]2C1=O,.,.,.,-,-,.
O=C(CN1CCCC1)Nc1ccc(-c2nc3cc(NC(=O)CN4CCCC4)ccc3o2)cc1,?,-100,?,.,.,?
CCOC(=O)[C@]12Cc3cc(Cl)ccc3[C@H]1N(C)C(=O)c1ccccc12,.,-,.,-,-,.
Cc1ccc(S(=O)(=O)N2CCN(C(=O)c3cc(=O)[nH]c4ccccc34)CC2)c(C)c1,?,-,14µM,.,.,?
Cc1ccc(Nc2nc(-c3cccnc3)nc3ccccc23)cc1,3.98µM,-68.8,1.12µM,?,-,?
COC(=O)c1cccc(C23CC4(C2)[C@H](CN(Cc2ccc(C(F)(F)F)cc2)[C@@H]4c2ccccc2)C3c2ccc(Cl)nc2)c1 (some centres not stated),.,-,-,-,-,.
CC1(C)CCC[C@]2(C)[C@H]3Cc4cc(O)ccc4O[C@]3(C)CC[C@@H]12,.,-88,?,?,?,.
CCOc1ccc(-c2c(C(=O)N/N=C/c3cccc(Br)c3)nnn2-c2nonc2N)cc1,.,-63,-,.,.,.
Cc1cc(C)c(/C=C/c2onc(C)c2S(=O)(=O)N2CCC(C(=O)Nc3ccc(Cl)c(C(F)(F)F)c3)CC2)c(C)c1,.,-97,.,-[7.34 µM],-[7.34 µM],-
CC(CNC(=O)Cn1ncc2c3ccccc3n(Cc3cccc(Cl)c3)c2c1=O)c1ccccc1 (configuration not stated),-,-,.,-,-,-
COC(=O)c1cn[nH]c1NC(=S)Nc1ccc(C)cc1Cl,?,-,?,.,.,7.3µM
CC1CC(C)CN(CCCNC(=O)c2cn(C)c3ccc(S(=O)(=O)N4CCCC4)cc3c2=O)C1 (configuration not stated),-,-,-,-,-,-
COc1ccc(N(C(=O)CCl)C(C(=O)NCCc2ccccc2)c2cccs2)cc1 (configuration not stated),?,-100,5.6µM,?,-,?
COc1ccc(C)cc1NC(=O)CSc1ccc(-c2sc(C)nc2C)nn1,-,-,10µM,-,-,?
CCc1ccc(NC(=O)CN2C(=O)CSc3ccc(S(=O)(=O)N(C)C)cc32)cc1,.,-,.,-,-,-
O=[N+]([O-])c1ccc(Sc2ccccn2)nc1,-,-,-,?,?,-
COc1cccc2cc(C(=O)OCC(=O)NC3CCCC(C)C3C)c(=O)oc12 (configuration not stated),?,-60.6,?,-,-,-
CCCc1nc2ccc(NC(=O)c3ccccc3OC)cn2n1,.,-,.,.,.,.
COc1ccccc1-c1ccc(NC2CCCCC2)nn1,?,-,22µM,.,.,-
Cc1ccc(Sc2nnc(Cc3ccccc3)c3ccccc23)cc1,?,-88,-,.,.,-
CN(Cc1ccccc1)S(=O)(=O)c1ccc(F)c(C(=O)Nc2cc(Cl)cc(Cl)c2)c1,.,-,.,-,-,-
Cc1csc(NC(=O)CSc2ncnc3c2cnn3-c2ccccc2Cl)n1,13µM,.,18µM,?,?,?
CC(Oc1ccccc1)C(=O)N[C@@H]1C(=O)N2[C@@H]1SC(C)(C)[C@@H]2C(=O)OCc1ccccc1 (some centres not stated),.,.,.,-,-,.
COC1=C[C@@H](C(=O)N[C@H]2CCCC[C@H]2NC(C)=O)[C@@H](C)[C@H](c2ccccc2)CC1=O,?,.,.,.,.,-
Cc1nn(S(=O)(=O)c2ccccc2)c(C)c1Sc1ccc([N+](=O)[O-])cc1,?,-85.3,-,-,-,-
SMILES,Marburg entry inh,HCMV antiviral,HCV inhibitor,VACV Venus inh,VACV mCherry inh,LASV entry inh
CCCc1cnc2c(c1SCC(=O)N(C)c1ccccc1)c(=O)n(C)c(=O)n2C,.,-,.,-,-,-
O=C1NCCOC(=O)[C@@H](Cc2ccc(F)cc2)CC/C=C/C[C@@H]1CC(=O)N(CCO)Cc1ccccc1,.,-63,-,-,-,.
CC1CCCCN1Cc1c(O)ccc2c(=O)c(-c3ccc(Cl)cc3)c(C(F)(F)F)oc12 (configuration not stated),-,-,.,-,-,-
CCCCCCCCCC(=O)NC(CN1CCOCC1)[C@H](O)c1ccccc1 (some centres not stated),16µM,.,.,.,.,?
Cc1cccc(N2CCN(C(=O)CS(=O)(=O)c3cccc4nsnc34)CC2)c1C,.,-,.,-,-,?
O=c1[nH]c(=O)n(-c2cccc3ccccc23)c(O)c1C=NCc1ccc2c(c1)OCO2,-,-108,-,.,.,-
